Source: PubChem BioAssay (NCATS)
Records with an inconclusive call do not appear. A call without a number means that no potency is given here. Calls of active or inactive are those of the source. Unless noted, calls come from the whole dose curve; as a rule, active = well fitted curve in the direction sought with a large enough effect; inconclusive = small, poorly fitted or top-dose-only effect, or another doubt; inactive = no such curve, though single readings can be large; an effect the other way counts as inactive or inconclusive.

Assays:
[1] = molecular target: Aldehyde dehydrogenase, mitochondrial (Homo sapiens) (UniProt P05091); experiment: qHTS for Inhibitors of the Aldehyde Dehydrogenase Family (ALDH2) Confirmatory screens (AID 2061303; active = well fitted inhibition curve with a large enough effect; title and protocol of this record describe different tests; note: nearly all actives have a fitted effect of over 45% in size; note: potency is the fitted concentration of half-maximal effect); details: ALDH inhibition qHTS; series mostly up to 45.4 µM
[2] = molecular target: Aldehyde dehydrogenase, mitochondrial (Homo sapiens) (UniProt P05091); experiment: qHTS for Inhibitors of the Aldehyde Dehydrogenase Family (ALDH2) Primary screen (AID 2061308); details: ALDH2 enzyme inhibition qHTS, 1536-well; series mostly up to 56 µM; note: nearly all actives have a fitted effect of over 55% in size; note: potency is the fitted concentration of half-maximal effect
[3] = molecular target: Retinal dehydrogenase 2 (Homo sapiens) (UniProt O94788); experiment: qHTS for Inhibitors of the Aldehyde Dehydrogenase Family (ALDH1A2) Confirmation screens (AID 2061314); details: ALDH1A2 enzyme inhibition qHTS confirmation; series mostly up to 45.9 µM; note: potency is the fitted concentration of half-maximal effect; nearly all actives have a fitted effect of over 65% in size
[4] = molecular target: Retinaldehyde dehydrogenase 3 (Homo sapiens) (UniProt P47895); experiment: qHTS for Inhibitors of the Aldehyde Dehydrogenase Family (ALDH1A3) Primary screen (AID 2061315); details: ALDH inhibition qHTS; series mostly up to 56 µM
[5] = molecular target: Retinaldehyde dehydrogenase 3 (Homo sapiens) (UniProt P47895); experiment: qHTS for Inhibitors of the Aldehyde Dehydrogenase Family (ALDH1A3) Confirmatory screens (AID 2061311); details: ALDH inhibition qHTS; series mostly up to 46 µM; note: nearly all actives have a fitted effect of over 60% in size; note: potency is the fitted concentration of half-maximal effect
[6] = molecular target: Aldehyde dehydrogenase 1A1 (Homo sapiens) (UniProt P00352); experiment: qHTS for Inhibitors of the Aldehyde Dehydrogenase Family (ALDH1A1) Confirmatory screens (AID 2061316); details: ALDH inhibition qHTS; series mostly up to 47.3 µM; note: nearly all actives have a fitted effect of over 65% in size; note: potency is the fitted concentration of half-maximal effect

## COc1ccc(C2Nc3ccccc3C(=O)N2Cc2ccccc2)cc1COc1ccccc1OC (stereo unspecified)
[1]
  Potency: inactive
[2]
  Potency: inactive
[3]
  Potency: 8.96 µM (active)
[4]
  Potency: inactive

## CC(C)(C)Nc1nc(C#N)nc(Nc2ccccc2)n1
[1]
  Potency: inactive
[2]
  Potency: inactive
[5]
  Potency: inactive
[4]
  Potency: inactive
[6]
  Potency: inactive

## O=C1c2ccccc2NC(c2ccc(-c3ccc(F)cc3)o2)N1O (stereo unspecified)
[1]
  Potency: 1.58 µM (active)
[2]
  Potency: 3.55 µM (active)
[3]
  Potency: 12.7 µM (active)
[4]
  Potency: inactive
[6]
  Potency: 2.52 µM (active)

## O=S1(=O)CCN(Cc2cc(NCC3CCOCC3)c3[nH]c(-c4ccccc4)cc3c2)CC1
[1]
  Potency: inactive
[2]
  Potency: inactive
[5]
  Potency: 11.3 µM (active)
[6]
  Potency: inactive

## Cc1cc(C)nc(NC(=S)N2CCN(c3cncc4ccccc34)CC2)c1
[1]
  Potency: inactive
[2]
  Potency: inactive
[5]
  Potency: 22.5 µM (active)
[4]
  Potency: inactive
[6]
  Potency: 5.65 µM (active)

## S=C(Nc1ccccn1)c1ccccn1
[1]
  Potency: 28.3 µM (active)
[2]
  Potency: 11.2 µM (active)
[5]
  Potency: 6.34 µM (active)
[6]
  Potency: 5.65 µM (active)

## O=C(O)CN1C(=O)N/C(=C\c2cccn2-c2ccc(P(=O)(O)O)cc2)C1=O
[1]
  Potency: inactive
[2]
  Potency: inactive
[5]
  Potency: inactive
[4]
  Potency: inactive
[6]
  Potency: 7.98 µM (active)

## CC(=O)c1ccc(N2CCN(S(=O)(=O)c3ccc4c(c3)n(C)c(=O)n4C)CC2)cc1
[1]
  Potency: 0.316 µM (active)
[2]
  Potency: inactive
[5]
  Potency: 2.01 µM (active)
[6]
  Potency: inactive

## O=c1[nH]c(CN2CCOCC2)nc2sc3c(c12)CCC3
[1]
  Potency: inactive
[2]
  Potency: inactive
[5]
  Potency: 11.3 µM (active)
[4]
  Potency: inactive
[6]
  Potency: inactive

## COc1ccc(-c2csc(NC(=O)c3ccncc3NS(=O)(=O)c3ccc(C)cc3)n2)cc1
[1]
  Potency: inactive
[2]
  Potency: inactive
[5]
  Potency: inactive
[4]
  Potency: inactive
[6]
  Potency: 22.5 µM (active)
